Screening results as filed in PubChem.
Marburg entry inh: qHTS for inhibitors of binding or entry into cells for Marburg Virus; Marburg virus pseudotyped entry inhibition, cell reporter; Potency, µM (titrated, usually from 37.8 µM), most hits filed as inhibitors; hit rate 1.8% among 300,000; AID 540276, 2011; calls by dose curve; tested in HEK293 cells
FMDV inh: High Throughput Screening for Foot and Mouth Disease Virus Antivirals; hit rate 1.2% among 410,000; Potency, µM (titrated, usually from 57.9 µM), hits mostly inhibitors; FMDV antiviral cell-based qHTS; calls by dose curve; tested in HEK293T cells; note: read-out not given here; nearly all actives have a fitted effect of over 45% in size
HCMV antiviral: qHTS Assay for inhibitors of the human cytomegalovirus (HCMV) | HFF cells, HCMV-luciferase reporter, 72 h; active compounds read low | activity change, negative = inhibition, % at 57.5 µM | hit rate 4.5% among 410,000 | AID 1259415, 2018; in the data active = activity change below about -60%; inconclusive = no clear call, values can overlap the other calls; inactive = above about -39%
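HFF cells seeded 16 h at 37C, treated with compounds, infected with luciferase-reporter HCMV at MOI 1 PFU/cell; luciferase read at 72 h post infection, normalized to buffer-only and Salinomycin controls.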
Vaccinia mCherry: qHTS for Stage-Specific Inhibitors of Vaccinia Orthopoxvirus: mCherry Reporter Primary qHTS; Potency, µM (top dose mostly 36.5 µM), most hits filed as inhibitors; Vaccinia virus mCherry reporter infection, fluorescence; hit rate 0.63% among 310,000; AID 720579, 2013; calls by dose curve; tested in A549 cells; note: nearly all actives have a fitted effect of over 35% in size
Vaccinia Venus: qHTS for Stage-Specific Inhibitors of Vaccinia Orthopoxvirus: Venus Reporter Primary qHTS. Vaccinia virus Venus reporter expression, fluorescence. Potency, µM (doses to about 36.5 µM), most hits filed as inhibitors. hit rate 0.46% among 330,000. AID 720580, 2013; calls by dose curve; tested in A549 cells; note: nearly all actives have a fitted effect of over 30% in size
Lassa entry inh: qHTS for Inhibitors of binding or entry into cells for Lassa Virus | Lassa virus pseudotype entry inhibition, cell reporter | Potency, µM (top dose mostly 37.9 µM), hits mostly inhibitors | hit rate 1.2% among 300,000; calls by dose curve; tested in HEK293 cells; note: nearly all actives have a fitted effect of over 50% in size
Numbers stand for hits; - = inactive; ? = inconclusive; . = not tested or not shown. This is a sample that favours compounds with a hit; in the whole collection about 6.5% have one here.

SMILES	Marburg entry inh	FMDV inh	HCMV antiviral	Vaccinia mCherry	Vaccinia Venus	Lassa entry inh
C[C@H]1CN([C@@H](C)CO)C(=O)Cc2cc(NC(=O)CCC(F)(F)F)ccc2O[C@H]1CN(C)S(=O)(=O)c1ccc(F)cc1	.	-	-100	-	?	.
Cc1ccc(S(=O)(=O)Nc2ccc(NC(=O)CN3CCCCC3)c(Cl)c2)cc1	?	-	-102.2	.	.	-
O=c1/c(=C\c2ccccn2)sc2n1CN(c1ccccc1)CN=2	-	.	.	.	.	.
CCOC(=O)c1[nH]c2ccc(F)cc2c1NC(=O)CN1CCN(C/C=C/c2ccccc2)CC1	?	31.6µM	-	.	?	?
COc1ccccc1NC(=O)Cn1c(=O)c(CNc2ccccc2)cc2cc(OC)c(OC)cc21	.	-	-	-	-	-
Cc1ccc(S(=O)(=O)NCCC(=O)N2CCN(c3cccc(Cl)c3)CC2)cc1C	?	?	-	-	-	-
O=C(CCS(=O)(=O)c1ccccc1)Nc1nc(-c2cccs2)cs1	?	-	-	?	3.98µM	-
NC(=S)N1OC[C@@H]2COc3ccc4ccccc4c3[C@@H]21	?	-	-67	?	?	-
CCC1=C(OC(=O)N(CC)CC)N2C(=O)OC(=NCc3ccccc3)[C@]2(C)[C@H]2C1=CC[C@H]1C(=O)N(CC(=O)OC)C(=O)[C@H]12	.	-	-62	-	-	.
COCCn1c(=O)c(-c2ccc(F)cc2)nc2cnc(N3CCOCC3)nc21	.	-	.	.	.	.
COCC1CCCN(Cc2ccc3c(c2)CN(C(=O)c2cc(-c4ccccc4)n[nH]2)CCO3)C1 (stereo unspecified)	.	-	.	-	-	.
CN1CCN(C(=O)c2ccc3c(=O)n(Cc4ccco4)c(=S)[nH]c3c2)CC1	-	-	-	.	.	-
Cc1cc(C)nc(NC(=O)c2cc3ccccc3o2)n1	?	.	-	-	-	-
COCCN1CCN(c2nc(C(=O)Nc3ccc(F)c(Cl)c3)cs2)C1=O	.	.	-	.	.	.
COc1ccc(-c2csc3ncnc(N4CCN(c5ccccc5)CC4)c23)cc1	?	18µM	-	-	-	?
CCCCCCC(O)(c1ccc(OC)cc1)C(CN1CCOCC1)c1ccccc1 (stereo unspecified)	?	-	-69	-	-	?
CCCn1nnc(NC(=O)/C=C/c2ccccc2)n1	-	-	-	-	-	-
O=C(Nc1ccc2c(c1)CCC2)c1c(F)cccc1Cl	-	-	-61	-	-	-
Cc1cccc2c1NC(=O)C2(c1ccc(O)cc1)c1ccc(O)cc1	-	-	-	.	-	-
CCn1ccnc1CN1CCC(n2nccc2NC(=O)c2ccccc2OC)CC1	-	10µM	-	-	-	-
Cc1ccc(NN2C(=O)C=C(c3ccc(Cl)cc3)C2=O)cc1	?	39.8µM	-	?	?	?
COc1cc(/C=C/c2ccc3cccc(OC)c3n2)c(OC(C)=O)c([N+](=O)[O-])c1	?	?	-83.8	.	.	?
Cc1cccc(C)c1NC(=O)N1CCN(c2nc3ccccc3s2)CC1	?	-	-70	.	.	?
NC(=S)NN=C(Cc1ccccc1)Cc1ccccc1	?	?	-70	?	?	?
CC(=O)N1c2ccc(S(=O)(=O)NCC3CCC(C(=O)Nc4cc(C)ccn4)CC3)cc2CC1C (stereo unspecified)	-	?	-91	-	?	-
COc1ccc(OC(C)C(=O)NCc2nc(-c3cccc(C)c3)no2)cc1 (stereo unspecified)	-	-	-	-	-	?
O=C(C(NS(=O)(=O)c1cccs1)c1ccccc1)N1CCN(c2ccccc2F)CC1 (stereo unspecified)	?	-	-	-	-	7.3µM
COc1ccc(CCNc2cc(N3CCN(C(=O)c4ccccc4F)CC3)ccc2[N+](=O)[O-])cc1OC	?	3.5µM	-97	?	?	?
CCc1ccc(NC(=O)CCn2nc(-c3ccccc3OC)c3c(C)cc(C)nc32)cc1	?	-	-	-	-	?
